Numbering of substitutions follows the chain as printed. In all, about 5,800 sequences were measured (“enrichment r”: median about 0.54, highest 2% from about 16 on). What follows is part of a selection rich in the highest values, with near analogues and random picks from the rest.
B1: ENSG00000070961:be:win_1201|CDS|ENSG00000070961|bound_else_gene|NA|bound_elsewhere_windowed (ssRNA)
RNA: GGGAGUUCUACAGUCCGACGAUCAAAAGACCAUGGCUUGCUGAGUGCACACCAAUUUAUAUACAAUACUUUGUGAAGUUCUUCAUUAUUGGAGUUACAGUUUUAGUGGUCGCAGUGCCAGAAGGUCUUCCACUUGCAGUCACGCAACAGAGGAUUGAGCAUCA
B2: chr5:150401636:150402250:-|three_prime_utr|ENSG00000019582|control|control|control (ssRNA)
RNA: GGGAGUUCUACAGUCCGACGAUCCUGCUGCCCAAUCUCCAUCUGUCAACAGGGGCGUGAGGUCCCAGGAAGUGGCCAAAAGCUAGACAGAUCCCCGUUCCUGACAUCACAGCAGCCUCCAACACAAGGCUCCAAGACCUAGGCCAACAGAGGAUUGAGCAUCA
B3: chr5:40972473:40972581:+|CDS|ENSG00000112936|unk|FALSE|unique (ssRNA)
RNA: GGGAGUUCUACAGUCCGACGAUCAAAACCUUUCUACACAGUUGGUGAGAAGGUGACUGUUUCCUGUUCAGGUGGCAUGUCCUUAGAAGGUCCUUCAGCAUUUCUCUGUGGCUCCAGCCUUAAGUGGAGUCCUGAGAUGAAGAACAACAGAGGAUUGAGCAUCA
B4: ENSG00000096070:stop:overlap|stop_codon|ENSG00000096070|stop_codon|NA|stop_codon (ssRNA)
RNA: GGGAGUUCUACAGUCCGACGAUCAGAAGGAUCCUGCACACAUCUUCGCAGAACCAGUCAACUUGAGUGAGGUUUUAUAUGUUUAGGUUCCAGAUUACCUGGAAUUCAUAUCCAAGCCAAUGGAUUUUUCUACUAUGAGGCGGACAACAGAGGAUUGAGCAUCA
B5: chr1:16124349:16124452:-|3pUTR|ENSG00000142627|msi1|FALSE|unique (ssRNA)
RNA: GGGAGUUCUACAGUCCGACGAUCUUUGUUUUGUUGGACAUUUUUUUCGAAUCUUAAUUUAUUAUUUUUUUUAUAUUUAUUGUUAGAAAAUGACUUAUUUCUGCUCUGGAAUAAAGUUGCAGAUGAUUCAAACCGAUCUUGGCUCAACAGAGGAUUGAGCAUCA
B6: chr15:67202635:67202736:-|3pUTR|ENSG00000103591|msi1|FALSE|unique (ssRNA)
RNA: GGGAGUUCUACAGUCCGACGAUCUGCCAAAAUUGCCCUUAUCAUGUUGGCUGCCUGACUUGUUUAUAGGGUCCCCUUAAUUUUAGUUUUUAGUAGGAGGUUAAGGAGAAAUCUUUUUUUUCCUCAGUAUAUUGUAAGAGAGUGCAACAGAGGAUUGAGCAUCA
B7: chr6:1612588:1612689:+|3pUTR|ENSG00000054598|msi1|FALSE|unique (ssRNA)
RNA: GGGAGUUCUACAGUCCGACGAUCUUUAUUCAUGGACUUGUUUUAAAAUGUAAAUUGCAACAUAGUAAUUUAUUUUUAAUUUGUAGUUGGAUGUCGUGGACCAAACGCCAGAAAGUGUUCCCAAAACCUGACGUUAAAUUGCCUCAACAGAGGAUUGAGCAUCA
B8: ENSG00000070961:be:win_4051|3pUTR|ENSG00000070961|bound_else_gene|NA|bound_elsewhere_windowed (ssRNA)
RNA: GGGAGUUCUACAGUCCGACGAUCAUUUCUGCUGUUGGCUGUUAAUAAUUUGGAUUAUUUAUGUUUAUAAAUGAUACAGAUCUGUUUACAAGGUUUGUAGAUACUUUUUUUGUUCCUGUUCAUAGAUGGGAAGCUUCCUUAUAACAACAGAGGAUUGAGCAUCA
B9: chr3:100749155:100750494:-|three_prime_utr|ENSG00000154175|control|control|control (ssRNA)
RNA: GGGAGUUCUACAGUCCGACGAUCUGCCGCAUUCAUUUAAAGCUAUUUUGUUUACUAUGUAUAAAAGUCUACAAUCUAAUUAAUAGCAAUACUAGAUGUUUAUUAUUAGAAAAGAUUGCUGAGAGUAUUUAUCAGGUUUUACAACAACAGAGGAUUGAGCAUCA
B10: chr16:3436009:3436110:-|3pUTR|ENSG00000167981|unk|total|mutant (ssRNA)
RNA: GGGAGUUCUACAGUCCGACGAUCAUUAAAAUGAAGGCUCUUGCUAAAGUUAUUUUAAUUUUGUUUACGCCGUUUCUGACUUUCCGAAGGAGGAGAAUUUAUUUAUAUUUUGCCAGUUCUGCAGACAUAUCCCGGAAAGUAAAUCAACAGAGGAUUGAGCAUCA
B11: chr15:67202635:67202736:-|3pUTR|ENSG00000103591|msi1|total|mutant (ssRNA)
RNA: B6 RNA with U66C, A67C, U83C, A84C, U90C, A91C, U93C, A94C
B12: chr3:46835109:46836203:-|three_prime_utr|ENSG00000160808|control|control|control (ssRNA)
RNA: GGGAGUUCUACAGUCCGACGAUCUGAAGGCACAAGCUGUUCCAGUAUAAUAAAGAAAAUAAUUAAAUUAAGAAAAGUUAUACUAGAAAUAAGAUAUAGGUAUGAUUAUUAUUAAUCAUUAGUUUGUAGUAUUACUUUGUUCUACAACAGAGGAUUGAGCAUCA
B13: chr1:183143318:183143419:+|3pUTR|ENSG00000135862|msi1|total|mutant (ssRNA)
RNA: GGGAGUUCUACAGUCCGACGAUCACAUCCUGUGCCAAAGGUAUUGGUCAUUCCGAAUGUCGGCCGCCAUCCAUCAGUGCUUUCCGUUAUUAUGAGUGCCGGACACUGAGCCAUCCGUGGGUCAGGAUGCAAUUAUUUAUAAAACAACAGAGGAUUGAGCAUCA
B14: chr13:42886387:42888493:-|three_prime_utr|ENSG00000133106|control|control|control (ssRNA)
RNA: GGGAGUUCUACAGUCCGACGAUCCAUAUUUAAUCUCUACUGCCAGGGAAAUGCUACAUUAUUUUUCUAAUUGGAAGUAUAAUUAGAGUGAUGUUGGUAGGGUAGAAAAAGAGGGAGUCACUUGAUGCUUUCAGGUUAAUCAGACAACAGAGGAUUGAGCAUCA
B15: chr1:183143318:183143419:+|3pUTR|ENSG00000135862|msi1|FALSE|unique (ssRNA)
RNA: B13 RNA with C52U, C53A, C63U, C64A, C83U, C84A, C98U, C99A
B16: chr16:3436009:3436110:-|3pUTR|ENSG00000167981|unk|FALSE|unique (ssRNA)
RNA: B10 RNA with C69U, C70A, C83U, C84A, C131U, C132A

What follows are binders tested against MSI1 full-length (mouse, UniProt Q61474 1-362) (assay: nsRBNS (natural sequence RNA bind-n-seq); RBNS binding buffer (assumed for nsRBNS): 25 mM Tris pH 7.5, 150 mM KCl, 3 mM MgCl2, 0.01% Triton X-100, 500 ug/ml BSA, 20 U/ml SUPERase-In, 4 C; UNK is unkempt and MSI1 is Musashi-1; names of the RNAs are library labels; protein concentration not given here; high values mean tight binding).
Sequence of MSI1 full-length (Q61474 whole entry): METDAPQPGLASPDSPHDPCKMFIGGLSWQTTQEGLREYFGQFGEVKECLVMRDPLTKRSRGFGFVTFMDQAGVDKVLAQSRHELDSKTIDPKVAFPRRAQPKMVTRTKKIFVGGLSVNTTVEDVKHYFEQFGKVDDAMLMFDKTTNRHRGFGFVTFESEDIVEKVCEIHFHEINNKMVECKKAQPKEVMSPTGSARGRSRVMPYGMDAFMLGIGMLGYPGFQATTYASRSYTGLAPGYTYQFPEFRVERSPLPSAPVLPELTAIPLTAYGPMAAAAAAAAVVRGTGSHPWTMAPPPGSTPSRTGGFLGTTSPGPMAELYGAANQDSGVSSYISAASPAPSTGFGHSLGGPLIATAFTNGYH
B1 showed a binding signal of 1.51 enrichment R. For B2, the binding signal was 0.462 enrichment R. Work on B3 yielded a binding signal of 0.339 enrichment R. In the case of B4, the binding signal is reported as 0.383 enrichment R. With B5 the binding signal was 4.58 enrichment R. B6 gave a binding signal of 32.9 enrichment R. Binder B7 has a binding signal of 0.311 enrichment R. Work on B8 yielded a binding signal of 1.02 enrichment R. B9 gave a binding signal of 4.63 enrichment R. B10 showed a binding signal of 0.68 enrichment R. Binder B11 has a binding signal of 0.438 enrichment R. In the case of B12, the binding signal is reported as 24.8 enrichment R. Binder B13 has a binding signal of 0.319 enrichment R. Binder B14 has a binding signal of 0.46 enrichment R. B15 showed a binding signal of 34.2 enrichment R. B16 was tested, and the binding signal was 19.1 enrichment R.

— paper PMC12136788
